# Reference: PubChem BioAssay (NCI)
# This is part of a sample that, as a whole, favours compounds with a hit. Of some 83,000 tested, about 20% had one in any assay.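 48-hour exposure, single concentration, 96-well plates; percent growth endpoint where 0 means no net growth. Active: below 10.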 Active and inactive are the calls of the source.
# Tested on: BT-549 breast
# Test: NCI-60 one-dose screen, 48 h (100 = growth as untreated, 0 = no growth, -100 = all killed)
# Settings: 10 µM unless noted
# Description: Growth inhibition of the BT-549 human tumor cell line is measured as a screen for anti-cancer activity. Cells are grown in 96 well plates and exposed to the test compound for 48 hours. Compounds are tested at a single concentration, which is 10^-5 M for most compounds. The reported endpoint is percent growth (GI% or GIPRCNT), where numbers from 0 - 100% represent growth inhibition, and numbers from -100% - 0 represent cell death. For example, a value of 40 represents 60% growth inhibition. A value of 0 means no net growth occurred over the course of the experiment. A value of -40 indicates 40% of cells at the beginning of the experiment died by the end of the experiment. A value of -100 means all cells are dead at the end of the experiment.
# NCI-60 Human Tumor Cell Lines Screen was performed using the standard one-dose NCI protocol, which is described in more detail at https://dtp.cancer.gov/discovery_development/nci-60/default.htm.
# Compounds with GIPRCNT values below 10 were considered active. Activity score was based on GIPRCNT using the following formula: […]
# Score is 0 for GIPRCNT values of 100 or above, 50 for GIPRCNT values of 0, and 100 for GIPRCNT values of -100.
row,SMILES,growth
1,NC(=O)c1c(Br)n(C2OC(CO)C(O)C2O)c2ncnc(N)c12 (stereo not given),-16.1% (active)
2,C[C@]12CCc3sc(NCCc4ccccc4)nc3C1=CC[C@@H]1[C@@H]2CC[C@]2(C)C(=O)CC[C@@H]12,60.4% (inactive)
3,C=C1C[C@](OC)([C@H](O)C(=O)N[C@@H](OC)[C@@H]2C[C@@H](O)C(C)(C)[C@@H](C[C@@H](COC)OC)O2)O[C@H](C)[C@@H]1C,-59.9% (active)
4,C/C(=C\c1ccn(-c2ccc(N)cc2)n1)[C@@H]1C[C@@H]2O[C@]2(C)CCC[C@H](C)[C@H](O)[C@@H](C)C(=O)C(C)(C)[C@@H](O)CC(=O)O1,26.9% (inactive)
5,COc1ccc(O)c(CNC(=O)CN2CCCC2=O)c1,98.7% (inactive)
6,COc1cccc(/C=C/[N+](=O)[O-])c1,29.5% (inactive)
7,COc1cc2c(c(OC)c1OC)-c1ccc([O-])c(=O)cc1[C@@H](NC(C)=O)CC2.COc1cc2c(c(OC)c1OC)-c1ccc([O-])c(=O)cc1[C@@H](NC(C)=O)CC2.[Cu+2],12.8% (inactive)
8,COc1ccc(/C(C)=C(\c2ccc(OCCN3CCOCC3)cc2)c2ccc(OC(=O)Cc3ccccc3)cc2)cc1,108% (inactive)
9,CCCCCCCC(=O)OCC(=O)[C@]1(O)Cc2c(O)c3c(c(O)c2[C@@H](OC2CC(N)C(O)C(C)O2)C1)C(=O)c1c(OC)cccc1C3=O (stereo not given in full),-84% (active)
10,CC1=C(O)[C@@](C)(CCCCC[C@H](C)CCCCc2ccc(O)cc2)OOC1=O,97.4% (inactive)
11,COC(=O)C12CC(NC(=O)c3csc([C@@H](C[C@H](C(C)C)N(C)C(=O)[C@@H](NC(=O)[C@H]4CCCCN4C)C(C)C)OC(C)=O)n3)(C1)C2,-25.8% (active)
12,CC(=O)OC1CCC2(C)C(CCC3C2CC(=O)C2(C)C3CC(Sc3ccc(N(CCCl)CCCl)cc3)C2C(C)=O)C1 (stereo not given),80.8% (inactive)
13,Cc1ccc(C(=O)NCCCOc2ccc(N3C(N)=NC(N)=NC3(C)C)cc2Cl)cc1S(=O)(=O)F,64.8% (inactive)
14,O=C(N/N=C/c1ccc(N(CCCl)CCCl)cc1)c1cccc2ccccc12,67.4% (inactive)
15,CC1(C)N=C(N)N=C(N)N1c1ccc(OCCCNC(=O)Nc2ccc(S(=O)(=O)F)cc2)c(Cl)c1,60.9% (inactive)
16,CCn1cnc2c(Nc3cccc(Cl)c3)nc(N[C@@H]3CCCC[C@@H]3N)nc21,61.7% (inactive)
17,C1CCC([PH+](C2CCCCC2)C2CCCCC2[PH+](C2CCCCC2)C2CCCCC2)CC1.[Au].[CH-]1CCCCC1CC1CCCC[N-]1 (stereo not given),-53.6% (active)
18,O=[N+]([O-])/C=C\c1ccc(Cl)c(Cl)c1,4.99% (active)
19,Cc1ccc(Nc2nc3c(s2)C2=CC[C@@H]4[C@H](CC[C@]5(C)C(=O)CC[C@@H]45)[C@@]2(C)CC3)cc1,24.7% (inactive)
20,OCCNC(Cc1ccccc1)c1ccc2c(c1)OCO2 (stereo not given),81.2% (inactive)

row,SMILES,growth
1,COC(=O)[C@@H](C)C[C@H](Cc1ccccc1)NC(=O)c1csc([C@@H](C[C@H](C(C)C)N(C)C(=O)C2(NC(=O)[C@H]3CCCCN3C)CCC2)OC(C)=O)n1,11.6% (inactive)
2,C[C@]12CCc3nc(Nc4ccccc4F)sc3C1=CC[C@@H]1[C@@H]2CC[C@]2(C)C(=O)CC[C@@H]12,66.2% (inactive)
3,O=C1C=C2C(=CCOC2O)O1 (stereo not given),52.8% (inactive)
4,CC(=O)OCc1cc[c]([Hg][Cl])o1,14.3% (inactive)
5,CC(=O)OC[C@]1(C)C=C2C(=O)[C@](C)(O)C3(CC3)C(C)=C2[C@H]1OC(=O)N(C)CCN(C)C(=O)OC(C)(C)C,-32.8% (active)
6,CC(=O)O[C@@H]1CC[C@]2(C)[C@H]3CC[C@]4(C)C(=O)CC[C@H]4[C@@H]3C[C@@H]3SC(N)=N[C@@]32C1,45.2% (inactive)
7,COc1ccc(C(=O)c2sc3nc4c(cc3c2N)N2CCC4CC2)cc1OC,81.5% (inactive)
8,C=CCCCCCCCCC(=O)[O-].C=CCCCCCCCCC(=O)[O-].[Zn+2],108% (inactive)
9,O[C@H](CN1CC1)[C@@H](O)CN1CC1,81.9% (inactive)
10,CC[C@H](C)[C@H](NC(=O)N[C@@H](C)c1ccccc1)C(=O)N(C)[C@H](C[C@@H](OC(C)=O)c1nc(C(=O)N[C@@H](Cc2ccccc2)C[C@H](C)C(=O)OC)cs1)C(C)C,10.5% (inactive)
11,COC(=O)N[C@H]1CCc2c(Br)c(OC)c(OC)c(OC)c2-c2ccc(SC)c(=O)cc21,17.1% (inactive)
12,Cn1cc(C=O)c2nccnc21,151% (inactive)
13,CCOC(=O)[C@@H](C)C[C@H](Cc1ccccc1)NC(=O)c1csc([C@@H](C[C@H](C(C)C)N(C)C(=O)CNC(=O)[C@H]2CCCCN2C)OC(C)=O)n1,30.9% (inactive)
14,Clc1ccc(CO/N=C(\Cn2ccnc2)c2ccc(Cl)cc2Cl)c(Cl)c1,-44% (active)
15,C[C@@H]1O[C@@H](O[C@H]2C[C@@H](O)[C@]3(CO)C4C(CC[C@]3(O)C2)[C@@]2(O)CC[C@H](C3=CC(=O)OC3)[C@@]2(C)C[C@H]4O)[C@H](O)[C@H](O)[C@H]1O (stereo not given in full),-91% (active)
16,CCOC(=O)C(Cc1ccc(N(CCCl)CCCl)cc1)NC(=O)C(CC(C)C)NC(C)=O (stereo not given),65% (inactive)
17,CC(C)(C)C(=O)OCOP(=O)(OCOC(=O)C(C)(C)C)C1CCCN(O)C1=O (stereo not given),4.85% (active)
18,CCCC(C)C1(CC)C(=O)NC(=O)N(C)C1=O (stereo not given),105% (inactive)
19,Nc1nc([Se])c2ncn(C3OC(CO)C(O)C3O)c2n1 (stereo not given),69.7% (inactive)
20,O=C1CCC2(O)[C@@H]3Cc4ccc(O)c5c4[C@]2(CCN3Cc2ccoc2)C1O5 (stereo not given in full),110% (inactive)
